Among the data in PubChem BioAssay (Tox21) are Potency values, retold here.

Active and inactive are the calls of the source. A call without a number means that no potency is given here. Calls follow the shape of the dose curve; as a rule, active = well fitted activation curve with a large enough effect in the repeat runs; inconclusive = weak or mixed curves; inactive = flat fitted curve, though single readings scatter.

This assay is described as follows: Caspase-3/7 induction in CHO-K1 cells by small molecules, qHTS assay (AID 1346980). Also: nearly all actives have a fitted effect of over 15% in size. As to conditions: CHO-K1 caspase-3/7 induction, Caspase-Glo luminescence, 17 h; series mostly up to 92.4 µM. The source says:
National Center for Advancing Translational Sciences [NCATS]
NIH Chemical Genomics Center [NCGC]
U.S. Environmental Protection Agency [EPA]
National Institutes of Environmental Health Sciences [NIEHS]
National Toxicology Program [NTP]
Apoptosis is a process of programmed cell death and plays a central role in the development of multicellular organisms. It is a highly regulated process and induces cell death by activating caspases, which are the members of cysteine aspartic acid-specific protease (caspase) family. Caspases involved in apoptosis are classified by their mechanism of action as initiator caspases (caspase-2, -8, -9 and -10) and executioner caspases (caspase-3, -6, and -7). Inhibition of apoptosis results in number of cancers, autoimmune diseases, inflammatory diseases and viral infection. To identify small molecule compounds that induce apoptosis, a homogeneous, luminescent Caspase-Glo 3/7 assay was used. Wild type CHO-K1 cells were used to screen Tox21 libraries for identifying caspase-3/7 activity inducers.
CHO-K1 cells were dispensed at 1,500 per well in 5uL of culture medium into white solid bottom 1536-well plates (Corning Life Sciences, Corning, NY) using a Multidrop Combi (Thermo Scientific, Waltham, MA) dispenser. The assay plates were incubated at 37 C and 5% CO2 for 5hr, and then 23nL of compounds dissolved in DMSO and positive control were transferred using a Pintool station (Wako, San Diego, CA). The assay plates were incubated at 37C and 5% CO2 for 17hr. For caspase-3/7 activity read, 4uL of Caspase-Glo 3/7 reagent (Promega Corporation, Madison, WI) was added to each well of the assay plates using Flying Reagent Dispenser (FRD, Aurora Discovery, San Diego, CA) and incubated the assay plates at room temperature for 30min. The luminescence signal was quantified using a ViewLux plate reader (Perkin Elmer, Shelton, CT).
A general note: In qHTS, concentration-response curves come from the screen itself.
With `O=C1c2ccccc2C(=O)C1c1nc2ccccc2c(Br)c1O`, the Potency result is “inactive”.

Regarding `CCCCCC[C@@H](O)C/C=C\CCCCCCCC(=O)O`, the Potency entry was “inactive”.

Take `O=[N+]([O-])c1ccc(O/N=C/c2cc(Br)c(O)c(Br)c2)c([N+](=O)[O-])c1`: the Potency result was “inactive”.

`CCOC(=O)OC(C)OC(=O)[C@@H]1N2C(=O)[C@@H](NC(=O)[C@H](N)c3ccccc3)[C@H]2SC1(C)C` (stereo not given in full): the Potency entry is “inactive”.

For the compound `CC(C)C(O)(c1ccc(OC(F)(F)F)cc1)c1cncnc1` (stereo not given), the Potency entry is “inactive”.

Consider `CNC(=O)c1cnn(-c2nc(N)c3ncn([C@@H]4O[C@H](CO)[C@@H](O)[C@H]4O)c3n2)c1`, for which the Potency entry was “inactive”.

`CC(C)C=O`: the Potency entry was “inactive”.

On to `O=c1cc(-c2ccccc2)oc2ccc3ccccc3c12`, for which the Potency result is “inactive”.

For the compound `CC(C)(c1ccccc1)c1ccccc1`, the Potency entry was “inactive”.

As for `CCOC(=O)C1=C(C)NC(C)=C(C(=O)OC)C1c1cccc(Cl)c1Cl` (stereo not given), the Potency entry was “inactive”.

Consider `CN1C(=O)OC(C)(C)C1=O`, for which the Potency entry is “inactive”.

In the case of `O=C=Nc1ccc(Cl)c(Cl)c1`, the Potency entry was “inactive”.

On to `FC(F)(F)c1ccccc1Cl`, for which the Potency entry was “inactive”.

Turning to `N#CCc1ccc(Cl)cc1Cl`, the Potency result is “inactive”.

Take `CCC1CO1` (stereo not given): the Potency entry was “inactive”.

Take `Nc1ccc(N=Nc2ccccc2)c(N)c1`: the Potency result was “inactive”.

`CC(C)=CCC/C(C)=C/CC/C(C)=C/C(=O)OCC(=O)[C@@]1(O)CC[C@H]2[C@@H]3CCC4=CC(=O)C=C[C@]4(C)[C@H]3[C@@H](O)C[C@@]21C`: the Potency result was “inactive”.

For the compound `CN1C(=O)c2ccccc2C1=O`, the Potency entry was “inactive”.

In the case of `Cc1ccc(C(C)(C)O)cc1`, the Potency result is “inactive”.

Regarding `CC1(C)[C@@H](OC(=O)CCC(=O)O)CC[C@]2(C)[C@H]3C(=O)C=C4[C@@H]5C[C@@](C)(C(=O)O)CC[C@]5(C)CC[C@@]4(C)[C@]3(C)CC[C@@H]12`, the Potency result was “inactive”.

Turning to `CCC(C)(C)OC`, the Potency entry is “inactive”.

`CS(=O)(=O)c1ccc(-c2cn3ccccc3n2)cc1`: the Potency result was “inactive”.

In the case of `CCN(CC)CCNC(=O)COc1ccc(OC)cc1`, the Potency result is “inactive”.

As for `Clc1cc(Cl)nc(Cl)n1`, the Potency result was “inactive”.

As for `CCCCC(CC)COP(=O)(O)O` (stereo not given), the Potency result was “inactive”.

Consider `OC[C@H]1O[C@@H](n2cnc3c(=S)nc[nH]c32)[C@H](O)[C@@H]1O`, for which the Potency result is “inactive”.

`CC1CC(C)C(=O)C1=O` (stereo not given): the Potency entry was “inactive”.

With `COc1cc(N)c(Cl)cc1C(=O)NC1CCN(CCCOc2ccc(F)cc2)CC1OC` (stereo not given), the Potency result is “inactive”.

Take `O=C(O)C[C@H](NC(=O)OCc1ccccc1)C(=O)O`: the Potency result was “inactive”.

Take `O=C(O)c1ccc(OCCCOc2ccc(C(=O)O)cc2)cc1`: the Potency entry is “inactive”.

On to `Nc1ncnc2c1ncn2[C@H]1CC[C@@H](CO)O1`, for which the Potency result is “inactive”.

For `CCCCN(CCCC)C(C(N)=O)c1ccc(OC)cc1` (stereo not given), the Potency entry is “inactive”.

With `O=C1c2ccccc2C(=O)C1(O)O`, the Potency result is “inactive”.

For `O=C1C(=O)c2ccccc2C(O)=C1C1CCC(c2ccc(Cl)cc2)CC1` (stereo not given), the Potency result is “inactive”.

On to `CC(=O)c1ccc([N+](=O)[O-])cc1`, for which the Potency entry was “inactive”.

In the case of `Nc1nc2ccc([N+](=O)[O-])cc2s1`, the Potency entry was “inactive”.

Regarding `CC1CC(OC(=O)C(O)c2ccccc2)CC(C)(C)N1C` (stereo not given), the Potency entry was “inactive”.

`O=c1cc(-c2ccccc2)oc2cc(O)cc(O)c12`: the Potency entry was “inactive”.

`C1C[C@@H]2[C@H]3CC[C@H](C3)[C@@H]2C1`: the Potency result is “inactive”.

Take `Brc1cc2ccccc2c2ccccc12`: the Potency entry was “inactive”.
